Test results from PubChem BioAssay (NCATS).
Results filed as inconclusive are left out. Calls of active or inactive are those of the source. The call rests on the fitted dose curve; in most records, active means well fitted cell-killing curve with a large enough effect; inconclusive means small, poorly fitted or top-dose-only effect, or effect the other way; inactive means flat fitted curve, though single readings scatter.

Columns and labels:
Experiment in all cases: Primary qHTS to identify gynecologic anti-cancer compounds using libraries of approved drugs and bioactive compounds (AID 1345084); further: nearly all actives have a fitted effect of over 55% in size
C33A = conditions: Gynecologic cancer cell panel viability, ATPlite luminescence, 48 h; series mostly up to 57.5 µM
Outline: (§1)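 Cells, 1,000 per well, plated 16 h, then exposed 48 h at 37 C to compounds. Viability by ATPlite luminescence after 15 min at room temperature.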

CAOV3 = conditions: Gynecologic cancer cell panel viability, ATPlite luminescence, 48 h; series mostly up to 57.5 µM
Outline: as §1

CASKI = conditions: Gynecologic cancer cell panel viability, ATPlite luminescence, 48 h; series mostly up to 57.5 µM
Outline: as §1

Es-2 = conditions: Gynecologic cancer cell panel viability, ATPlite luminescence, 48 h; series mostly up to 57.5 µM
Outline: as §1

HeLa = conditions: Gynecologic cancer cell panel viability, ATPlite luminescence, 48 h; series mostly up to 57.5 µM
Outline: as §1

Hek293T = conditions: Gynecologic cancer cell panel viability, ATPlite luminescence, 48 h, control line for the selectivity index; series mostly up to 57.5 µM
Outline: as §1

JEG-3 = conditions: Gynecologic cancer cell panel viability, ATPlite luminescence, 48 h; series mostly up to 57.5 µM
Outline: as §1

OV90 = conditions: Gynecologic cancer cell panel viability, ATPlite luminescence, 48 h; series mostly up to 57.5 µM
Outline: as §1

PA-1 = conditions: Gynecologic cancer cell panel viability, ATPlite luminescence, 48 h; series mostly up to 57.5 µM
Outline: as §1

SKOV3 = conditions: Gynecologic cancer cell panel viability, ATPlite luminescence, 48 h; series mostly up to 57.5 µM
Outline: as §1

Tov-21-G = conditions: Gynecologic cancer cell panel viability, ATPlite luminescence, 48 h; series mostly up to 57.5 µM
Outline: as §1

Tov112D = conditions: Gynecologic cancer cell panel viability, ATPlite luminescence, 48 h; series mostly up to 57.5 µM
Outline: as §1
On the % scale 0 is the no-effect control and ±100 the full control effect.

C/C=C1\[C@H](O[C@@H]2O[C@H](CO)[C@@H](O)[C@H](O)[C@H]2O)OC=C(C(=O)OC)[C@H]1CC(=O)O
inactive: Potency (C33A) | Potency (CAOV3) | Potency (CASKI) | Potency (Es-2) | Potency (HeLa) | Potency (Hek293T) | Potency (JEG-3) | Potency (OV90) | Potency (PA-1) | Potency (SKOV3) | Potency (Tov-21-G) | Potency (Tov112D)

COC(=O)[C@@]1(c2ccc(C)cc2)C[C@H]1CN1CCC(O)(c2ccccc2)CC1
inactive: Potency (C33A) | Potency (CAOV3) | Potency (CASKI) | Potency (Es-2) | Potency (HeLa) | Potency (Hek293T) | Potency (JEG-3) | Potency (OV90) | Potency (PA-1) | Potency (SKOV3) | Potency (Tov-21-G) | Potency (Tov112D)

CC1(C)CC[C@]2(C(=O)O[C@@H]3O[C@H](CO)[C@@H](O)[C@H](O)[C@H]3O)CC[C@]3(C)C(=CCC4[C@@]5(C)C[C@@H](O)[C@H](O)[C@](C)(C=O)C5CC[C@]43C)[C@@H]2[C@@H]1O (some centres undefined)
inactive: Potency (C33A) | Potency (CAOV3) | Potency (CASKI) | Potency (Es-2) | Potency (HeLa) | Potency (Hek293T) | Potency (JEG-3) | Potency (OV90) | Potency (PA-1) | Potency (SKOV3) | Potency (Tov-21-G) | Potency (Tov112D)

COc1ccc(/C=C/C(=O)O[C@@H]2[C@@H](O)[C@@H](O)[C@H](O[C@@H]3C=C(CO)[C@H]4[C@H](O[C@@H]5O[C@H](CO)[C@@H](O)[C@H](O)[C@H]5O)OC=C[C@H]43)O[C@H]2C)cc1O
inactive: Potency (C33A) | Potency (CAOV3) | Potency (CASKI) | Potency (Es-2) | Potency (HeLa) | Potency (Hek293T) | Potency (JEG-3) | Potency (OV90) | Potency (PA-1) | Potency (SKOV3) | Potency (Tov-21-G) | Potency (Tov112D)

C/C(=C\CCC(C)CCO)C(=O)O[C@@H]1[C@@H](O)[C@H](OC2OC=C(C(=O)O)C3CCC(C)(O)C23)O[C@H](CO)[C@H]1O (some centres undefined)
inactive: Potency (C33A) | Potency (CAOV3) | Potency (CASKI) | Potency (Es-2) | Potency (HeLa) | Potency (Hek293T) | Potency (JEG-3) | Potency (OV90) | Potency (PA-1) | Potency (SKOV3) | Potency (Tov-21-G) | Potency (Tov112D)

C=C1CC2C(C)(CCC(=O)O)C(C(C)(C)O)CCC2(C)C2C(=O)OC(C)(C(=O)OC)C(=O)C12C (centres undefined)
inactive: Potency (C33A) | Potency (CAOV3) | Potency (CASKI) | Potency (Es-2) | Potency (HeLa) | Potency (Hek293T) | Potency (JEG-3) | Potency (OV90) | Potency (PA-1) | Potency (SKOV3) | Potency (Tov-21-G) | Potency (Tov112D)

C=C1C(=O)OC2CC3(C)C(CC12)C(C)=CC(O)C3OC(C)=O (centres undefined)
inactive: Potency (C33A) | Potency (CAOV3) | Potency (CASKI) | Potency (Es-2) | Potency (HeLa) | Potency (Hek293T) | Potency (JEG-3) | Potency (OV90) | Potency (PA-1) | Potency (SKOV3) | Potency (Tov-21-G) | Potency (Tov112D)

C[C@@H]1CN(Cc2ncccn2)C[C@H]1c1nc2c(cnn2C2CCOCC2)c(=O)[nH]1
inactive: Potency (C33A) | Potency (CAOV3) | Potency (CASKI) | Potency (Es-2) | Potency (HeLa) | Potency (Hek293T) | Potency (JEG-3) | Potency (OV90) | Potency (PA-1) | Potency (SKOV3) | Potency (Tov-21-G) | Potency (Tov112D)

CC(=O)N[C@H]1[C@H](O[C@H]2CC[C@@]3(C)C(CC[C@]4(C)C3CC=C3[C@@H]5CC(C)(C)CC[C@]5(C(=O)OC5OCC(O)C(O)C5O)CC[C@]34C)C2(C)C)O[C@H](COC2OC(C)C(O)C(OC3OC(C)C(O)C(O)C3O)C2O)[C@@H](O)[C@@H]1O (some centres undefined)
inactive: activity change, negative = cytotoxicity (C33A) -0.0854% [at 11.6 µM] | activity change, negative = cytotoxicity (CAOV3) 0.431% [at 11.6 µM] | activity change, negative = cytotoxicity (CASKI) 5.69% [at 11.6 µM] | activity change, negative = cytotoxicity (Es-2) 4.54% [at 11.6 µM] | activity change, negative = cytotoxicity (HeLa) 1.75% [at 11.6 µM] | activity change, negative = cytotoxicity (Hek293T) 4.04% [at 11.6 µM] | activity change, negative = cytotoxicity (JEG-3) 1.81% [at 11.6 µM] | activity change, negative = cytotoxicity (OV90) 3.41% [at 11.6 µM] | activity change, negative = cytotoxicity (PA-1) 5.97% [at 11.6 µM] | activity change, negative = cytotoxicity (SKOV3) 2.42% [at 11.6 µM] | activity change, negative = cytotoxicity (Tov-21-G) 2.63% [at 11.6 µM] | activity change, negative = cytotoxicity (Tov112D) 7.32% [at 11.6 µM]

C[C@@H]1O[C@@H](O[C@H]2[C@H](OC(=O)[C@]34CCC(C)(C)C[C@H]3C3=CCC5[C@@]6(C)C[C@H](O)[C@H](O[C@@H]7O[C@H](CO)[C@@H](O[C@H]8OC[C@](O)(CO)[C@H]8O)[C@H](O)[C@H]7O)[C@@](C)(CO)C6[C@H](O)C[C@@]5(C)[C@]3(C)C[C@H]4O)OC[C@H](O)[C@@H]2O)[C@H](O)[C@H](O)[C@H]1O[C@@H]1OC[C@@H](O)[C@H](O[C@@H]2OC[C@](O)(CO)[C@H]2O)[C@H]1O (some centres undefined)
inactive: activity change, negative = cytotoxicity (C33A) -2.68% [at 6.55 µM] | activity change, negative = cytotoxicity (CAOV3) -10.4% [at 6.55 µM] | activity change, negative = cytotoxicity (CASKI) -0.0524% [at 6.55 µM] | activity change, negative = cytotoxicity (Es-2) 0.233% [at 6.55 µM] | activity change, negative = cytotoxicity (HeLa) -3.15% [at 6.55 µM] | activity change, negative = cytotoxicity (Hek293T) 2.67% [at 6.55 µM] | activity change, negative = cytotoxicity (JEG-3) 23.3% [at 6.55 µM] | activity change, negative = cytotoxicity (OV90) -28.7% [at 6.55 µM] | activity change, negative = cytotoxicity (PA-1) 18.7% [at 6.55 µM] | activity change, negative = cytotoxicity (SKOV3) 13.1% [at 6.55 µM] | activity change, negative = cytotoxicity (Tov-21-G) -9.27% [at 6.55 µM] | activity change, negative = cytotoxicity (Tov112D) -0.812% [at 6.55 µM]

CC/C=C\CCO[C@@H]1O[C@H](CO)[C@@H](O)[C@H](O)[C@H]1O
inactive: Potency (C33A) | Potency (CAOV3) | Potency (CASKI) | Potency (Es-2) | Potency (HeLa) | Potency (Hek293T) | Potency (JEG-3) | Potency (OV90) | Potency (PA-1) | Potency (SKOV3) | Potency (Tov-21-G) | Potency (Tov112D)

CC1COC2(OC3CC4C5CC(O[C@@H]6O[C@H](C)[C@@H](O[C@@H]7O[C@@H](C)[C@H](O)[C@@H](O)[C@H]7O)[C@H](O)[C@H]6O)C6CC(O)CCC6(C)C5CCC4(C)C3C2C)C(O)C1 (some centres undefined)
inactive: Potency (C33A) | Potency (CAOV3) | Potency (CASKI) | Potency (Es-2) | Potency (HeLa) | Potency (Hek293T) | Potency (JEG-3) | Potency (OV90) | Potency (PA-1) | Potency (SKOV3) | Potency (Tov-21-G) | Potency (Tov112D)
